# Reference: PubChem BioAssay AID1159580 (chemical genetic matrix, 2015)
# The campaign covered roughly 5,500 compounds. About 2,000 (36%) were called active. Inconclusive results (about 18%) are left out. This is one part of the list. Values without a mark were called inactive. Cut-off read from the data, not from the text of the source: active = normalized growth mostly below about 0.91 (no sharp cut-off); inconclusive = no clear call, values can overlap the other calls; inactive = mostly above about 0.92.
# Assay: chemical genetic growth profiling, strain panel (AID 1159580);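 note: tested at 20 µM; growth read once vehicle control cultures reached saturation at 30 °C; 1 = growth at the plate median or of vehicle wells; lower values mean less growth of the strain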
# Conditions: S. cerevisiae deletion strains, growth OD
smiles,measurement,setting,value
O=c1c(O)c(-c2ccc(O)c(O)c2)oc2c(O)c(O)cc(O)c12,normalized growth,"locus YAL021C, strain ccr4, stronger effect = lower value",0.864 (active)
same,normalized growth,"locus YAL026C, strain drs2, stronger effect = lower value",0.954
same,normalized growth,"locus YAL030W, strain snc1, stronger effect = lower value",1
same,normalized growth,"locus YBL061C, strain skt5, stronger effect = lower value",0.925
same,normalized growth,"locus YBR009C, strain hhf1, stronger effect = lower value",1.04
same,normalized growth,"locus YBR023C, strain chs3, stronger effect = lower value",0.929
same,normalized growth,"locus YBR171W, strain sec66, stronger effect = lower value",1.02
same,normalized growth,"locus YBR231C, strain swc5, stronger effect = lower value",0.927
same,normalized growth,"locus YBR279W, strain paf1, stronger effect = lower value",0.994
same,normalized growth,"locus YCL011C, strain gbp2, stronger effect = lower value",1.01
same,normalized growth,"locus YCL016C, strain dcc1, stronger effect = lower value",0.991
same,normalized growth,"locus YCL061C, strain MRC1, stronger effect = lower value",0.989
same,normalized growth,"locus YCL069W, strain vba3, stronger effect = lower value",1.01
same,normalized growth,"locus YCR088W, strain abp1, stronger effect = lower value",1.02
same,normalized growth,"locus YDL005C, strain med2, stronger effect = lower value",1.03
same,normalized growth,"locus YDL040C, strain nat1, stronger effect = lower value",1.02
same,normalized growth,"locus YDR001C, strain nth1, stronger effect = lower value",1.02
same,normalized growth,"locus YDR069C, strain doa4, stronger effect = lower value",0.906
same,normalized growth,"locus YDR137W, strain rgp1, stronger effect = lower value",1.02
same,normalized growth,"locus YDR159W, strain sac3, stronger effect = lower value",1.13 [resistant] (active)
same,normalized growth,"locus YDR195W, strain ref2",1.01
same,normalized growth,"locus YDR297W, strain sur2, stronger effect = lower value",1
same,normalized growth,"locus YDR334W, strain swr1, stronger effect = lower value",0.983
same,normalized growth,"locus YDR335W, strain msn5, stronger effect = lower value",0.994
same,normalized growth,"locus YDR392W, strain spt3, stronger effect = lower value",1.04
same,normalized growth,"locus YEL003W, strain gim4, stronger effect = lower value",0.996
same,normalized growth,"locus YEL037C, strain rad23, stronger effect = lower value",0.987
same,normalized growth,"locus YEL061C, strain CIN8 (second series), stronger effect = lower value",1.01
same,normalized growth,"locus YER015W, strain faa2, stronger effect = lower value",0.98
same,normalized growth,"locus YER016W, strain bim1, stronger effect = lower value",1.02
same,normalized growth,"locus YER111C, strain swi4, stronger effect = lower value",0.942
same,normalized growth,"locus YER155C, strain BEM2 (second series), stronger effect = lower value",0.984
same,normalized growth,"locus YFR010W, strain ubp6, stronger effect = lower value",0.932
same,normalized growth,"locus YGL167C, strain pmr1, stronger effect = lower value",1.01
same,normalized growth,"locus YGL173C, strain kem1, stronger effect = lower value",0.947
same,normalized growth,"locus YGL227W, strain vid30, stronger effect = lower value",1.03
same,normalized growth,"locus YGL240W, strain doc1, stronger effect = lower value",1.11
same,normalized growth,"locus YGL253W, strain hxk2, stronger effect = lower value",1
same,normalized growth,"locus YHR013C, strain ard1, stronger effect = lower value",0.931
same,normalized growth,"locus YHR027C, strain rpn1, stronger effect = lower value",0.983
same,normalized growth,"locus YHR030C, strain SLT2, stronger effect = lower value",1
same,normalized growth,"locus YHR079C, strain IRE1, stronger effect = lower value",1.02
same,normalized growth,"locus YHR142W, strain chs7, stronger effect = lower value",0.891
same,normalized growth,"locus YJL092W, strain hpr5, stronger effect = lower value",1.02
same,normalized growth,"locus YJL095W, strain BCK1 (second series), stronger effect = lower value",0.993
same,normalized growth,"locus YJL095W, strain BCK1, stronger effect = lower value",1.02
same,normalized growth,"locus YJL115W, strain asf1, stronger effect = lower value",1.01
same,normalized growth,"locus YJL129C, strain trk1, stronger effect = lower value",1.08
same,normalized growth,"locus YJL154C, strain vps35, stronger effect = lower value",1.02
same,normalized growth,"locus YJL164C, strain tpk1, stronger effect = lower value",0.959
same,normalized growth,"locus YJL166W, strain qcr8, stronger effect = lower value",0.995
same,normalized growth,"locus YJL187C, strain SWE1, stronger effect = lower value",0.997
same,normalized growth,"locus YJR066W, strain TOR1, stronger effect = lower value",0.967
same,normalized growth,"locus YKL160W, strain elf1, stronger effect = lower value",0.942
same,normalized growth,"locus YKR026C, strain gcn3, stronger effect = lower value",1.01
same,normalized growth,"locus YKR091W, strain srl3, stronger effect = lower value",1.03
same,normalized growth,"locus YLL001W, strain dnm1, stronger effect = lower value",1.03
same,normalized growth,"locus YLL026W, stronger effect = lower value",1.02
same,normalized growth,"locus YLL041C, strain sdh2, stronger effect = lower value",1.01
same,normalized growth,"locus YLR027C, strain aat2, stronger effect = lower value",0.992
same,normalized growth,"locus YLR113W, strain HOG1, stronger effect = lower value",1.12
same,normalized growth,"locus YLR221C, strain rsa3, stronger effect = lower value",0.981
same,normalized growth,"locus YLR258W, strain gsy2, stronger effect = lower value",1.01
same,normalized growth,"locus YLR262C, strain YPT6 (second series), stronger effect = lower value",0.919
same,normalized growth,"locus YLR320W, strain mms22, stronger effect = lower value",1.02
same,normalized growth,"locus YLR342W, strain FKS1, stronger effect = lower value",0.967
same,normalized growth,"locus YLR357W, strain rsc2, stronger effect = lower value",0.889
same,normalized growth,"locus YLR370C, strain arc18, stronger effect = lower value",0.938
same,normalized growth,"locus YLR384C, strain iki3, stronger effect = lower value",1.01
same,normalized growth,"locus YML120C, strain ndi1, stronger effect = lower value",1
same,normalized growth,"locus YMR058W, strain fet3, stronger effect = lower value",0.921
same,normalized growth,"locus YMR125W, strain sto1, stronger effect = lower value",1.03
same,normalized growth,"locus YMR129W, stronger effect = lower value",1.02
same,normalized growth,"locus YMR205C, strain PFK2, stronger effect = lower value",1.06
same,normalized growth,"locus YMR231W, strain pep5, stronger effect = lower value",0.999
same,normalized growth,"locus YNL071W, strain lat1, stronger effect = lower value",1.01
same,normalized growth,"locus YNL183C, strain NPR1, stronger effect = lower value",0.997
same,normalized growth,"locus YNL209W, strain ssb2, stronger effect = lower value",0.94
same,normalized growth,"locus YNL248C, strain rpa49, stronger effect = lower value",1
same,normalized growth,"locus YNL322C, strain KRE1 (second series), stronger effect = lower value",1.01
same,normalized growth,"locus YNR049C, strain mso1, stronger effect = lower value",1.02
same,normalized growth,"locus YOR001W, strain rrp6, stronger effect = lower value",0.981
same,normalized growth,"locus YOR070C, strain gyp1, stronger effect = lower value",1.01
same,normalized growth,"locus YOR080W, strain dia2, stronger effect = lower value",1.01
same,normalized growth,"locus YOR083W, strain WHI5, stronger effect = lower value",0.931
same,normalized growth,"locus YOR106W, strain vam3, stronger effect = lower value",0.872
same,normalized growth,"locus YOR231W, strain MKK1, stronger effect = lower value",1.03
same,normalized growth,"locus YOR265W, strain rbl2, stronger effect = lower value",1
same,normalized growth,"locus YOR270C, strain vph1, stronger effect = lower value",0.948
same,normalized growth,"locus YOR290C, strain snf2, stronger effect = lower value",0.962
same,normalized growth,"locus YPL051W, strain arl3, stronger effect = lower value",0.92
same,normalized growth,"locus YPL078C, strain atp4, stronger effect = lower value",0.963
same,normalized growth,"locus YPL106C, strain sse1, stronger effect = lower value",1
same,normalized growth,"locus YPL240C, strain hsp82, stronger effect = lower value",0.994
same,normalized growth,"locus YPL256C, strain CLN2, stronger effect = lower value",1.04
